# Measured values: PubChem BioAssay
# Activity calls are given as the source filed them.
# Tests used:
# [1] = small molecules captured by biotinylated probe aFSTL3 – biochemical, small-molecule microarray, fluorescence 635/667, stem cell growth factor project, primary screen (AID 1064); conditions: higher = more signal;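 further: measures binding of the biotinylated anti-FSTL3 antibody to printed compounds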
# [2] = binders from COS7 lysate, DM2A8 probe, primary screen, torsin A project, cell lysate, small-molecule microarray, fluorescence 635/667 (AID 1065); conditions: higher = more signal, COS7 lysate expressing mutant human TOR1A
# [3] = small molecules captured by biotinylated probe aFGF2 – biochemical, small-molecule microarray, fluorescence 635/667, stem cell growth factor project, primary screen (AID 1067); conditions: higher = more signal;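 further: measures binding of biotinylated aFGF2 protein to printed compounds on slides; z-score merges feature fluorescence and signal-to-noise across triplicate slides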
# [4] = small molecules captured by biotinylated probe aFGF10 – biochemical, small-molecule microarray, fluorescence 635/667, stem cell growth factor project, primary screen (AID 1071); conditions: higher = more signal;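 further: score merges 667 nm spot intensity and signal to noise from triplicate slides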
# [5] = biological target: Neurogenic locus notch homolog protein 2 (Homo sapiens) (UniProt Q04721); assay: small molecules binding Notch2 protein – biochemical, small-molecule microarray, 635 nm fluorescence, stem cell growth factors, primary screen (AID 1073); conditions: higher = more signal
# [6] = biological target: Pro-neuregulin-1, membrane-bound isoform (Homo sapiens) (UniProt Q02297); assay: small molecules binding neuregulin-1 protein – biochemical, small-molecule microarray, fluorescence 635/667, psychiatric disease protein project, primary screen (AID 1075); conditions: NRG1 binding, 635 nm fluorescence, higher = more signal;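 further: score combines 667 nm spot fluorescence with signal to noise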
# Chain of Pro-neuregulin-1, membrane-bound isoform (Homo sapiens) (Q02297 whole entry, looked up, the tested form may be a part, canonical isoform): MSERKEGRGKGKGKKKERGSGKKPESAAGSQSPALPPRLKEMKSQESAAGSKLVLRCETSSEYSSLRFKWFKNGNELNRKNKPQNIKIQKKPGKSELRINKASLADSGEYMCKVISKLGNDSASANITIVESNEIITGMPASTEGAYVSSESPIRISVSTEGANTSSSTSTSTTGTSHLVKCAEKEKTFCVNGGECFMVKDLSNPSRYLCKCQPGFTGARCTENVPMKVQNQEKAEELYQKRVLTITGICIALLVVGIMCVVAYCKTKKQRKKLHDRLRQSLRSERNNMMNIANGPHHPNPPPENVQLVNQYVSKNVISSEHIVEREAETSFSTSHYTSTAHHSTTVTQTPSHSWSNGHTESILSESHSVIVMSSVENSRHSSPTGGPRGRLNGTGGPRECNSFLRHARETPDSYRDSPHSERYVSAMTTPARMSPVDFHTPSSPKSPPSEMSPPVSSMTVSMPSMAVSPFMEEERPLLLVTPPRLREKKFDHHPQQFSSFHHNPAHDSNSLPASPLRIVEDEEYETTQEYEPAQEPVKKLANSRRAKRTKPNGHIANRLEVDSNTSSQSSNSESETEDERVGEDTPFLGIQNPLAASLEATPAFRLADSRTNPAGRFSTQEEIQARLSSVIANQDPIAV
# [7] = test system: Neuregulin-1 EGF-like domain; assay: small molecules binding NRG1 EGF domain – biochemical, small-molecule microarray, 635 nm fluorescence, primary screen (AID 1081); conditions: higher = more signal;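 further: binding of the protein to compounds printed on small-molecule microarray slides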
# [8] = FRG1 expression reporter modulators in myotubes – cell-based, C2C12 myotubes, firefly/Renilla luciferase, luminescence, FRG1 inhibition for FSHD, primary screen (AID 1084); conditions: FRG1 promoter luciferase, higher = more signal, called active from +8 up or from −8 down
# [9] = small molecules captured by biotinylated probe aFST – biochemical, small-molecule microarray, fluorescence 635/667, stem cell growth factor project, primary screen (AID 1086); conditions: higher = more signal;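 further: score merges 667 nm fluorescence with signal-to-noise of each printed compound spot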
# [10] = binders of probe aHhip on microarray, primary screen, stem cell growth factor project, biochemical, small-molecule microarray, fluorescence 635/667 (AID 1087); conditions: higher = more signal;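 further: score merges spot fluorescence at 667nm with spot signal to noise ratio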
# [11] = test system: PRMT1 (protein arginine N-methyltransferase 1); assay: small molecules binding arginine methyltransferase PRMT1 – biochemical, small-molecule microarray, 635 nm fluorescence, primary screen (AID 1088); conditions: higher = more signal;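 further: binding of Prmt1 protein to compounds spotted on small-molecule microarray slides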
# [12] = growth effects on S. cerevisiae YJM789 – YJM789 clinical isolate, OD600, 24 h, basal, primary screen (AID 1089); conditions: higher = more signal, called active from +8 up or from −8 down;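 further: growth of clinical yeast isolate S. cerevisiae YJM 789 seeded 1000 cells per well; test concentration not given here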
# [13] = S. pombe growth modifiers, basal conditions – strain 972, OD600, 24 h, no modulator, primary screen (AID 1090);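 further: basal condition with compound alone and no growth modifier present; test concentration not given here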; conditions: S. pombe 972 growth, higher = more signal, called active from +8 up or from −8 down
# [14] = budding yeast growth modifiers under rapamycin – strain BY4716, OD600, 96 h, primary screen (AID 1091); further: test concentration not given here; conditions: S. cerevisiae BY4716 + rapamycin, higher = more signal, called active from +8 up or from −8 down
# [15] = biological target: Torsin-1A-interacting protein 2 (Homo sapiens) (UniProt Q8NFQ8); assay: small molecules binding lysate-expressed LULL1 – cell lysate, human LULL1 lysate, 635/667 nm fluorescence, primary screen (AID 1092); conditions: small-molecule microarray, hLULL1 lysate binding, 635 nm fluorescence; higher = more signal;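 further: probe is lysate of COS7 cells overexpressing human LULL1; score merges per-feature 667 nm fluorescence with signal-to-noise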
# Chain of Torsin-1A-interacting protein 2 (Homo sapiens) (Q8NFQ8 whole entry, looked up): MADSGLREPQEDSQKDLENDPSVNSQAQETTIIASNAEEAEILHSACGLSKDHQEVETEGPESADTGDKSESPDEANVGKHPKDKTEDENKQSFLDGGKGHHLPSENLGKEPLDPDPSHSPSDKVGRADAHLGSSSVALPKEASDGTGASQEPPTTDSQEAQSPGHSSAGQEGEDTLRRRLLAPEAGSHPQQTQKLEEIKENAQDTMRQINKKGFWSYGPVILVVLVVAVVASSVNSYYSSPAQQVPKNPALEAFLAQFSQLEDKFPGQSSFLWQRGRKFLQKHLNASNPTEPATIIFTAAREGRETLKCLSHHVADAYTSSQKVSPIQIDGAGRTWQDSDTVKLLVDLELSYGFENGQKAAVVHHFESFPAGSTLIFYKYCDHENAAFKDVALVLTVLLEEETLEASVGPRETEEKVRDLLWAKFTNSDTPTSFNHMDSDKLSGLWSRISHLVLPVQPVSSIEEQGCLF
# [16] = optical density change of DRC41 E. coli – strain DRC41, OD650, 24 h, E. coli filamentation project, primary screen (AID 1093);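 further: MC1000 strain lacking acrAB efflux and sulA so SOS filamentation is blocked; test concentration not given here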; conditions: E. coli DRC41 growth, higher = more signal, called active from +8 up or from −8 down
# [17] = probe aLefty2 binding to arrayed compounds – biochemical, biotinylated probe, 635/667 nm fluorescence, primary screen (AID 1094); conditions: small-molecule microarray, higher = more signal;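 further: score merges spot fluorescence near 667 nm with spot signal-to-noise ratio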
# [18] = test system: Noggin (protein binding on small-molecule microarray); assay: small molecules binding Noggin protein – biochemical, 635/667 nm fluorescence, primary screen (AID 1095); conditions: 635 nm fluorescence, higher = more signal;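 further: score merges 667 nm feature fluorescence with signal to noise over triplicate slides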
# [19] = biological target: Neurogenic locus notch homolog protein 3 (Homo sapiens) (UniProt Q9UM47); assay: small molecules binding NOTCH3 protein – biochemical, 635/667 nm fluorescence, primary screen (AID 1096); conditions: small-molecule microarray, 635 nm fluorescence, higher = more signal
# Chain of Neurogenic locus notch homolog protein 3 (Homo sapiens) (Q9UM47 whole entry, looked up): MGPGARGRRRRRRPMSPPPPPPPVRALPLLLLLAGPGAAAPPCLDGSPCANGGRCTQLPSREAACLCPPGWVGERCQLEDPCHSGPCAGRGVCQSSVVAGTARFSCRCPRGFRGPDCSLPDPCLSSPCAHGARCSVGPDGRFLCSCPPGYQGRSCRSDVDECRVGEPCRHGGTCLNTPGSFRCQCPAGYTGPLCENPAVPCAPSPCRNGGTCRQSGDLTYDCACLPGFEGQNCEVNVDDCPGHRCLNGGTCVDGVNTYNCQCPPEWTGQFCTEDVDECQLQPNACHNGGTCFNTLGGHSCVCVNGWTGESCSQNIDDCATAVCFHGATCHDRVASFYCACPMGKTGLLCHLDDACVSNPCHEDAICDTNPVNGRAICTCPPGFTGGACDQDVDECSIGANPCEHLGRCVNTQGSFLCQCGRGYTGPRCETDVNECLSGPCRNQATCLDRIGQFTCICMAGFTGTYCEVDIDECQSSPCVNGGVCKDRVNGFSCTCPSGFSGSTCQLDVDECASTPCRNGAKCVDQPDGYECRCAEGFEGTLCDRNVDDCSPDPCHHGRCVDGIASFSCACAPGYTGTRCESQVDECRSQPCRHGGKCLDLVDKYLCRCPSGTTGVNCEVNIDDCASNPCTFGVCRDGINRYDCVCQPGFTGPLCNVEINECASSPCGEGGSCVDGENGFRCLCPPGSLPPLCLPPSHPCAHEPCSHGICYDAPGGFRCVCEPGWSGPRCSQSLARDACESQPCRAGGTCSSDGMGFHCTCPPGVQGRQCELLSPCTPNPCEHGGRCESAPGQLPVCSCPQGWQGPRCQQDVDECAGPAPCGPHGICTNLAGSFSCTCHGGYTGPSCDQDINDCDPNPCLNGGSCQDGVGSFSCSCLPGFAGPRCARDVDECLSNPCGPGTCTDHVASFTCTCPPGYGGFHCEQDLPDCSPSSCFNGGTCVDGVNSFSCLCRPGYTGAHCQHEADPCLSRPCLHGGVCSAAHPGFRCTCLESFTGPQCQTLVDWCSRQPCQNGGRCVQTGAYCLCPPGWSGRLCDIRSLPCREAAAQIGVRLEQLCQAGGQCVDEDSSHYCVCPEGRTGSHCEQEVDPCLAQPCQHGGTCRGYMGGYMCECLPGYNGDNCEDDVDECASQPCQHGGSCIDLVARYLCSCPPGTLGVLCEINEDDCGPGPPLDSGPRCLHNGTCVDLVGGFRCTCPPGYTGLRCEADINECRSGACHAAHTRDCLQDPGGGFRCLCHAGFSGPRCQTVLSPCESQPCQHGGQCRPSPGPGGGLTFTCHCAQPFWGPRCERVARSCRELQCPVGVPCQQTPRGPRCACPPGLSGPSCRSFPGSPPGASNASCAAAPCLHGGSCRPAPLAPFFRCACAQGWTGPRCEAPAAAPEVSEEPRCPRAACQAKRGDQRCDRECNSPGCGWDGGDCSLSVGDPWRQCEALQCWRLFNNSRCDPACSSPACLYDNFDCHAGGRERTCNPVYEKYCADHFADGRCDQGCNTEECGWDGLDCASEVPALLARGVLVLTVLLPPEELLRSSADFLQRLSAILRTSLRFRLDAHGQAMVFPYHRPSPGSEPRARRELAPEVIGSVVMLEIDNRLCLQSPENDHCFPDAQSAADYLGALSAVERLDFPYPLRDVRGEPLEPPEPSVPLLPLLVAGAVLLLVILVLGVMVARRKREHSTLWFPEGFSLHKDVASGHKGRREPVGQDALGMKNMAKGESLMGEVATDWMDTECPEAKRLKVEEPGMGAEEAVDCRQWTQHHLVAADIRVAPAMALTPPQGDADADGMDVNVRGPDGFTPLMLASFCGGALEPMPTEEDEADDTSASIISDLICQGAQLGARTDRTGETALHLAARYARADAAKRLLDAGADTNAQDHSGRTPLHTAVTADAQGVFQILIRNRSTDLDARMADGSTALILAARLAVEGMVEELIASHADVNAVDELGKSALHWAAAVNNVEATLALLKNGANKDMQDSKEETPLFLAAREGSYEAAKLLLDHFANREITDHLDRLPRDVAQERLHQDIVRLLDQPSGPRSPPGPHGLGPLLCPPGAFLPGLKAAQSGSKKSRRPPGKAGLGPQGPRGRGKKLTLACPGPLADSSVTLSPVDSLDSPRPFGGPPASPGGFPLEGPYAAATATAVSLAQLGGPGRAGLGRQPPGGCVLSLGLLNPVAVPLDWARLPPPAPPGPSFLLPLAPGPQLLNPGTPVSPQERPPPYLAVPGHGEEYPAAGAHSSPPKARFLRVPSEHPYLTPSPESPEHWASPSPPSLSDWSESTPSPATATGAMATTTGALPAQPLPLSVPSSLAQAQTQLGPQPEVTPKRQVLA
# [20] = probe aEGFR binding to arrayed compounds – biochemical, biotinylated probe, 635/667 nm fluorescence, primary screen (AID 1097); conditions: small-molecule microarray, higher = more signal;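 further: probe is a biotinylated anti-EGFR antibody binding compounds printed on slides; score combines fluorescence near 667 nm and signal to noise of each spot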
SMILES,composite z-score [1],composite z-score [2],composite z-score [3],composite z-score [4],composite z-score [5],composite z-score [6],composite z-score [7],z-score [8],composite z-score [9],composite z-score [10],composite z-score [11],z-score [12],z-score [13],z-score [14],composite z-score [15],z-score [16],composite z-score [17],composite z-score [18],composite z-score [19],composite z-score [20]
CC1=C2[C@@H](CCc3ccccc3)OB(O)C[C@@H]2[C@@H]2C(=O)C=CC(=O)[C@@H]2C1,-0.741,0.654,-0.0887,1.13,1.38,0.51,0.976,-1.57 (inactive),0.32,-0.16,1.31,-0.689 (inactive),-15.6 (active),-0.679 (inactive),0.775,-0.315 (inactive),0.0037,0.642,1.1,0.0484
C=C(/C(=C/C[C@@H](OC(=O)c1ccncc1)c1ccccc1OCCO)c1cnc2ccccc2c1)C(C)C,-0.108,0.707,0.0401,1.14,1.5,1.23,1.2,-3.75 (inactive),-0.177,0.144,1.54,-24.2 (active),-20.3 (active),-4.07 (inactive),2.72,-0.0023 (inactive),0.0113,1.91,1.07,0.0381
C[N+](C)(C)CCCC[C@@H]1NC(=O)[C@H]2C[C@@H](C(=O)NCCCCCCN)[C@@H](c3cccc(OCCO)c3)N2C1=O,1.71,1.85,0.0852,0.765,0.791,1.14,1.49,0.029 (inactive),0.592,1.13,1.54,-0.0132 (inactive),-0.87 (inactive),-0.133 (inactive),3.06,0.27 (inactive),1.08,1.15,1.07,0.693
C=CCOC(=O)[C@H]1[C@@H]2C(=O)O[C@@H](c3ccccc3)[C@@H](c3ccccc3)N2[C@@H](c2ccc(OCCOC(=O)[C@H]3C[C@H]4C(=O)N[C@@H](CCCCN(C)C)C(=O)N4[C@H]3c3ccc(O)cc3)cc2)[C@]12C(=O)Nc1ccccc12,0.27,0.91,-0.033,0.445,0.349,-0.013,1.19,0.139 (inactive),0.86,0.0524,1.54,-0.0535 (inactive),-1.03 (inactive),-0.713 (inactive),2.49,-0.296 (inactive),0.155,1.83,1.06,0.0088
COc1ccc([Si](C)(C)[C@@H]2[C@@H](CCO)O[C@]3(C(=O)N(Cc4ccc(N5C(=O)c6ccccc6Oc6ccccc65)cc4)c4ccccc43)[C@H]2C)cc1,0.197,-0.589,-0.106,-0.124,-0.323,1.09,0.736,-1.69 (inactive),-0.0716,-0.0324,0.106,3.36 (inactive),0.262 (inactive),37.6 (active),-0.49,0.045 (inactive),-0.0359,-0.0905,0.18,-0.241
COCCOC(=O)N1C(=O)[C@@]2(c3ccccc31)[C@H](c1ccccc1OCCO)N1[C@H](c3ccccc3)[C@H](c3ccccc3)OC(=O)[C@H]1[C@@H]2C(=O)N1CCc2cc(OC)c(OC)cc2C1,0.184,0.124,0.071,0.336,0.403,0.982,1.25,-1.61 (inactive),0.356,0.28,1.52,2.11 (inactive),1.99 (inactive),6.86 (inactive),2.01,0.344 (inactive),0.0706,1.34,1.04,0.0556
Cc1ccc(S[C@]2(C(=O)O)CC(=O)N(Cc3ccccc3C(F)(F)F)[C@@H]2c2ccc(CO)cc2)cc1,0.405,-0.138,-0.172,-0.338,-1.11,-0.343,0.508,-0.383 (inactive),-0.49,-0.374,0.667,0.517 (inactive),0.13 (inactive),0.124 (inactive),1.87,0.301 (inactive),-0.0732,-1.06,-1.34,-0.225
COc1ccc([Si](C)(C)[C@@H]2[C@@H](CC(=O)N(CCO)Cc3ccccc3)O[C@]3(C(=O)N(Cc4ccc(N5CCOC5=O)cc4)c4ccccc43)[C@H]2C)cc1,0.149,0.181,-0.093,0.222,0.294,0.567,1.1,-0.153 (inactive),0.389,0.113,1.44,-0.677 (inactive),0.303 (inactive),2.92 (inactive),2.13,-0.249 (inactive),-0.0887,0.806,0.643,-0.0343
Cc1ccc(-c2cccc(=O)o2)cc1,0.139,-0.549,-0.0973,-0.304,-0.351,-0.411,-0.596,5.3 (inactive),0.121,-0.353,-0.0072,-1.91 (inactive),-1.56 (inactive),1 (inactive),-0.606,0.0307 (inactive),-0.183,-0.175,-0.312,-0.105
CC(C)=CCCC(C)=CC(O)C1C=CC2C(=O)N(c3ccccc3)C(=O)C2N1Nc1ccc([N+](=O)[O-])cc1 (stereo not given),-0.265,0.148,0.0159,0.344,1.59,1.64,1.28,-1.01 (inactive),0.852,-0.0237,1.52,-0.706 (inactive),-0.589 (inactive),8.22 (active),3.8,-0.867 (inactive),0.0634,-0.14,1.12,0.0466
